# Whole data set: some 33,000 sequences, median “E-score (-0.5 to 0.5)” near -0.035, cut for the highest 2% near 0.34. The sample holds the highest values, similar sequences and a random draw of the others, so the mix is not that of the screen.
# Target: T1, Mot3 (UniProt P54785)
# T1 sequence: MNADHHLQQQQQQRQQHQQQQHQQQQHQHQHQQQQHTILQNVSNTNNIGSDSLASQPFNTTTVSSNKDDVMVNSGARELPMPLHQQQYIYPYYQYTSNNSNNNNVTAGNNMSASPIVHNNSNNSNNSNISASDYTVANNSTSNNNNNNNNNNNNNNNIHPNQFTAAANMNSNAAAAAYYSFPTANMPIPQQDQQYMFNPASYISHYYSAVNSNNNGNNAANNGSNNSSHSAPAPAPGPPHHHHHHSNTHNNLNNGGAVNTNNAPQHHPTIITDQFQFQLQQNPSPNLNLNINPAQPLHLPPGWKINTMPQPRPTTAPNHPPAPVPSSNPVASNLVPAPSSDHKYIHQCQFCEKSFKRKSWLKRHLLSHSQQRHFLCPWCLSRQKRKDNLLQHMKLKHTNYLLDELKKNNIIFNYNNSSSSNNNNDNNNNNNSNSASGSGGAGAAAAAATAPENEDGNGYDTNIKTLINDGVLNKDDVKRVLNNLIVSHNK
# Test: PBM E-score (8-mer binding enrichment) (E-score (-0.5 to 0.5)); higher = stronger / more preferred TF binding
# Details: protein concentration: 200 nM; construct: GST-full length
# Method: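 Universal 'all 10-mer' protein binding microarrays (Agilent AMADID 015681) probed with GST-tagged S. cerevisiae TFs (full-length or DBD) made by in vitro transcription/translation (PURExpress), about 100-200 nM. Bound TF was detected with fluorescent anti-GST. Each ungapped 8-mer (which stands for itself and its reverse complement) is scored by the PBM enrichment score (E-score), a modified Wilcoxon-Mann-Whitney statistic from -0.5 to +0.5, computed with the Universal PBM Analysis Suite. Scale: above 0.35 generally sequence-specific binding.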
row,Sequence,PBM E-score
1,CAGCGAGG,-0.276
2,CACAGACC,0.0761
3,AGATGTTA,0.158
4,GTTTCCAA,-0.12
5,GACTCCTA,-0.00028
6,GAGGAAAA,0.0527
7,CTCTGTAC,0.0774
8,AAGCCTCC,-0.243
9,CATACATG,0.291
10,CTTGATAC,0.00505
11,AGGAACAT,0.422
12,GAATTACC,0.0992
13,ACCAGGCC,-0.0646
14,GCGTTTCC,0.0476
15,ATCCATAG,-0.206
16,CACCTCCA,-0.138
17,TGAAGCCA,-0.0204
18,CCAGGCAA,0.477
19,ATACACTA,0.124
20,TGGAAAAA,0.0684
21,CTGCAATC,-0.0301
22,TAAGGTGA,-0.0657
23,CCAAGGCA,0.458
24,AAGGGGGC,-0.138
25,AAGCACAG,0.0561

row,Sequence,PBM E-score
1,AACAACAC,0.349
2,ATTTCCTG,0.41
3,CTGCCTCC,-0.215
4,CGCAGGAG,-0.0652
5,AAGCTAGT,-0.004
6,ATTCTCTC,-0.103
7,CCTTTCTC,-0.0866
8,CATGTAGG,0.374
9,TGAAGTCA,0.0305
10,GCAAGGAA,0.211
11,ATGAACTC,-0.14
12,CGCAGGTC,0.0458
13,CTGTAGGC,0.285
14,CATCTGGC,-0.139
15,CTAAGGTA,0.226
16,GCAGGCGA,0.123
17,CGACTTCC,-0.0315
18,AAGTTTAA,0.068
19,ATAACAGG,0.229
20,AATCCATC,-0.21
21,CTGTGTAA,0.41
22,AGAGAGAG,-0.326
23,CAATTACC,0.12
24,CTAGGTAA,0.182
25,TGGGTACA,0.0297

row,Sequence,PBM E-score
1,TGAGGCAA,0.389
2,CTAGATAC,-0.0863
3,CTAGTTTC,-0.178
4,GACTGTAA,0.147
5,GATTACAA,0.359
6,CAAGGCAG,0.0705
7,ACATGCCA,0.304
8,ACCTCTTG,-0.0648
9,CTGTGTAC,0.294
10,GAAGGCTA,0.0397
11,AATGTAGA,0.221
12,AGACGTTC,-0.008
13,ACATTACG,0.271
14,ACACGCTG,0.256
15,ACGTACAT,0.286
16,AAGCAACG,0.0783
17,ACACTGAT,-0.138
18,TGGCAAAA,0.0985
19,ATACCTTA,-0.0699
20,AGAAAAAT,0.133
21,AAATACAG,0.212
22,CTGTAAAA,0.302
23,TCCTCCAA,-0.0985
24,TGACTAAA,0.0227
25,AAGTTTTG,0.167

row,Sequence,PBM E-score
1,GGGGTCTA,-0.0481
2,AGTTAGGA,0.108
3,GACTCCAC,-0.34
4,CCTTTACC,0.102
5,ATCAACAA,0.224
6,AAGGAAAA,0.417
7,TACTGAGA,-0.0385
8,ACAGGTGA,0.0111
9,CATGTATC,0.277
10,GGTGCCCA,0.293
11,ATGTTAAG,0.37
12,AAATTACT,0.138
13,CTCTAGCA,-0.0349
14,CTAGGCGA,-0.178
15,CGGGGCTA,-0.291
16,AGCGTGTC,0.205
17,ACGATCTC,-0.198
18,AGATACCT,-0.096
19,TATAGTCA,0.188
20,CCCCTAAG,-0.313
21,AAAACATG,0.351
22,CGGCACCC,-0.126
23,AACATGTG,0.278
24,AACATGCT,0.308
25,CCCTGGTC,-0.315

row,Sequence,PBM E-score
1,AAAAGGAT,0.157
2,TACATCTA,0.227
3,AACATGAC,0.359
4,ACAAAGGG,-0.0152
5,ACGAAAAT,0.163
6,AGGCAATC,0.481
7,AGGAACCG,0.442
8,GCCCCCTA,-0.355
9,AGGAACCT,0.458
10,GTGAGGCA,0.353
11,CTCAAGAC,-0.131
12,GGGAACCA,-0.175
13,AAGTACCT,0.338
14,AAGGTATT,0.16
15,ACGCAACT,0.0644
16,CCTGCATA,0.126
17,CTGCAAGA,0.0551
18,CACAGGCC,0.0987
19,AATAGGCA,0.479
20,AGGCATCG,0.404
21,ACAGGAAC,0.466
22,ATCTTAGC,-0.0857
23,CTTCGGTC,-0.0958
24,TCGTGCCA,-0.155
25,ATAACCCC,-0.207

row,Sequence,PBM E-score
1,GTCTATGA,0.0543
2,CGGATCAC,-0.00917
3,CCTTTGAC,0.125
4,GTCATTCA,-0.067
5,ACCTGCTC,0.166
6,AGTTTACC,0.0908
7,AAAGCACT,-0.216
8,GCGCCTTA,0.31
9,GATTGAAC,0.142
10,CTTTCCCA,-0.0799
11,ATGTTAAC,0.397
12,GCACAAGC,0.117
13,CTGCCTAC,0.264
14,TCCCCCCA,-0.354
15,ATTACGTG,0.383
16,CAAAGCAG,0.05
17,CGTGTTGA,0.395
18,AACAGGAG,0.0835
19,GCATCGCA,-0.36
20,GATTACTA,0.122
21,GGAGCCAA,-0.117
22,TGTAAAAA,0.379
23,CAGGTATC,0.056
24,TATCAATA,0.134
25,CCGTGTAA,0.403

row,Sequence,PBM E-score
1,GCGTGTTA,0.393
2,CGCACGAC,-0.0534
3,ATGCCTTG,0.267
4,TCGTGTAA,0.411
5,CAACATGC,0.345
6,CGCAGGCG,0.17
7,CGTGTCAC,0.157
8,AGCAGGTC,-0.0131
9,TATTAACA,0.359
10,ACGCATGC,0.169
11,CACTAGTG,-0.12
12,GTGGATGA,-0.0229
13,ACACGTGT,0.363
14,ATACACCA,0.129
15,CAGAAATG,0.00635
16,CATTTCGG,-0.063
17,CACAGCTC,0.0935
18,GTGGCCTA,0.0303
19,AGGAAAAT,0.416
20,CATGTAAA,0.436
21,CCCACTGC,-0.32
22,TACATATA,0.317

# From the supplement of paper PMC3334620
